Compounds with a hit are over-represented: about 2.3% of the library has one in this group of screens.
FAS-TE inh: inhibitors of human fatty acid synthase thioesterase domain; inhibition, % at 15 µM; P49327; recombinant FAS-TE, OMFH fluorogenic substrate, fluorescence endpoint; 360,000 compounds, 0.67% hits;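 active means compounds whose normalised, plate-corrected inhibition of enzyme fluorescence in the single-dose primary screen is 50% or more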;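 further: 0% = DMSO with enzyme and 100% = substrate without enzyme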
beta cell repl: inducers of beta-cell replication in MIN6 cells | 330,000 compounds, 0.29% hits | AID 2380 | proliferation, % at 10 µM | MIN6 cells proliferation, ATPlite luminescence, 48 h; cells starved in 0.2% serum; 100% = growth in 10% serum;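 active means compounds whose signal lies at least 3.5 SD above the mean of all wells on their plate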;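 further: 0% = DMSO-treated cells in low-serum medium and 100% = 10% serum control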
H9c2 TAG inh: inhibitors of triacylglycerol accumulation. 230,000 compounds, 0.66% hits. inhibition, % at 12.5 µM. H9c2 cells, Nile Red lipid (TAG) fluorescence; cells loaded with 200 µM oleic acid;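 active means pattern-corrected inhibition of lipid staining of at least 50% with the nuclear-stain viability signal not falling by more than 50%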;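 further: 0% = DMSO wells and 100% = triacsin C control wells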
H9c2 protect: protects H9c2 cardiomyocytes from peroxide injury; protection from H2O2 cell death, % at 20 µM; 360,000 compounds, 0.63% hits; AID 588492; H2O2 injury protection, ATPLite, 2 h;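 active means compounds giving at least 50% protection of heart cells from peroxide-induced death in the single-dose screen, raw or plate-pattern-corrected value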;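 further: 0% = DMSO wells with peroxide and 100% = DMSO wells without peroxide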
aDG glyco act: increases alpha dystroglycan glycosylation; 360,000 compounds, 0.22% hits; activation, % at 10 µM; Pro5-aDG cells, alpha-DG glycosylation AlphaScreen (IIH6); 0% Pro5, 100% B10-LARGE cell signal;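 active means activation of at least 8% versus controls, or a plate z-score of at least 8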;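 further: Pro5 are CHO cells carrying HIG-tagged alpha-DG that lacks glycosylation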
Calpain2 inh: inhibitors of pig calpain II; purified calpain II, fluorogenic peptide substrate, 30 min; inhibition, % at 16 µM; 220,000 compounds, 0.37% hits; AID 1236;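 active means inhibition above about 50%, limit read from the data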
Starred values were filed as active, the others as inactive; i = inactive; . = not tested or not shown; ! = a repeat was not active.

SMILES	FAS-TE inh	beta cell repl	H9c2 TAG inh	H9c2 protect	aDG glyco act	Calpain2 inh
O=C(COC(=O)c1cc([N+](=O)[O-])ccc1N1CCOCC1)NC1CCS(=O)(=O)C1 (centres undefined)	15.9	1.7	10.4	-8.5	0.1	.
COc1ccccc1-n1cnc2cc(NCc3cccs3)ccc21	2.4	-3.2	57.8*	-13.4	-0.3	14.3
O=C(COC(=O)c1c2c(nc3ccccc13)/C(=C/c1cccc([N+](=O)[O-])c1)CCC2)NC1CCS(=O)(=O)C1 (centres undefined)	14.0	-6.2	20.6	58.8*	-0.2	-19.1
COc1cc(-c2cc(NC=O)c3ncc(-c4cccc(C(F)(F)F)c4)n3c2)cc(OC)c1OC	20.6	.	38.3	58.6*	-0.3	.
CCOCCn1ccc2c(OCC(=O)Nc3cc(OC)ccc3OC)cccc2c1=O	4.5	5.5	25.1	52.6*	-0.3	.
Cc1onc(-c2ccccc2)c1C(=O)N/N=C/c1ccco1	-1.6	-1.6	-3.7	-1.6	0.0	14.8
Cc1ccccc1N(C(=O)c1snc(C(N)=O)c1N)C(C(=O)NCc1ccccc1)c1ccc(O)cc1 (centres undefined)	4.0	1.7	.	51.4*	-0.3	.
O=C(NCCCCc1ccccc1)C12CN(Cc3ccccc3)CC1C(c1cccc([N+](=O)[O-])c1)=NO2 (centres undefined)	39.2	-6.5	5.7	1.7	-0.4	17.6
O=c1c2c(-c3cccs3)csc2ncn1-n1cccc1	3.9	-1.8	.	4.8	0.2	81.5*
COc1ccc2nc(-c3ccccc3)[nH]c2c1	-2.4	-3.5	5.8	-10.1	-0.2	-369.3
Cc1nn(C)cc1C(C(=O)NC1CCCCC1)N(C(=O)Cc1cccs1)c1ccc(Cl)cc1 (centres undefined)	7.8	-2.0	.	54.7*	-0.4	22.3
COc1ccc(Br)cc1C(=O)Nc1cccc(NC(=O)c2ccco2)c1	27.4	-1.8	33.0	63.6*	0.0	0.6
COc1cc(Cl)cc(/C=C/c2ccc3cccc(O)c3n2)c1OC	14.3	-4.8	.	57.3*	0.0	.
Cc1ccc(C)c(S(=O)(=O)Nc2ccc(C(=O)NCCCN3CCCC3=O)cc2)c1	-7.4	-3.0	-0.5	2.2	-0.2	.
CCC(=O)N=c1sc2c(OC)ccc(OC)c2n1C	-1.1	-2.1	17.3	-4.3	-0.1	.
Cc1ccc(Nc2nc(-c3ccc(S(=O)(=O)N4CCOCC4)cc3)cs2)cc1Cl	29.5	0.0	.	-16.5	-0.5	60.0*
COc1ccc(-c2nn(-c3ccccc3)cc2/C=C/C(=O)N2CCN(c3ccccn3)CC2)cc1	25.5	-1.8	-1.4	68.2*	-0.6	-2.9
COc1ccccc1CCC(=O)NNC(=O)c1cccs1	-5.6	-0.8	4.3	-0.4	0.0	.
Cc1ccccc1NC(=O)COC(=O)CCc1nc2ccccc2c(=O)[nH]1	-4.7	-0.5	-2.3	65.0*	-0.2	-19.7
Cc1cc(N=Cc2c(O)ccc3ccccc23)no1	-5.9	-2.1	.	12.9	-0.2	9.8
COc1ccccc1[C@@H]1C(c2cccc(Cl)c2)=NN(c2ccccc2)[C@H]1C(=O)N1CCOC1=O	91.0*	-8.2	.	-4.1	0.5	-367.5
CCOc1ccc(C(=O)COC(=O)Cn2[nH]c(=O)c3ccccc3c2=O)cc1	-0.1	.	6.3	78.4*	-0.1	.
Cc1cc(NC(=O)c2cnn3c(C(F)(F)F)cc(-c4ccccc4)nc23)no1	23.9	1.9	.	93.4*	-0.5	-43.1
Cc1ccc(-c2nnc(NCc3nc4ccccc4[nH]3)c3ccccc23)cc1S(=O)(=O)N1CCOCC1	34.9	-2.7	.	86.0*	-0.4	-79.8
CCc1ccc(-n2c(C)n[nH]c2=S)cc1	-4.5	1.3	-8.7	3.4	0.0	-26.9
SMILES	FAS-TE inh	beta cell repl	H9c2 TAG inh	H9c2 protect	aDG glyco act	Calpain2 inh
O=C(/C=C/c1ccc(Cl)c([N+](=O)[O-])c1)Nc1cccnc1	19.3	0.0	20.3	49.8*	0.2	-18.9
CSCCC(C(=O)NCc1ccccc1)n1c(Cc2cc(F)cc(F)c2)nc2ccccc21 (centres undefined)	.	.	.	.	-0.2	.
Cc1ccccc1-c1nnc(SC(C)C(=O)NC2CCCC2)o1 (centres undefined)	-0.8	-5.1	9.6	-4.4	0.4	.
O=C(O)c1nn(CC(=O)N2CCN(c3ccccc3)CC2)c(=O)c2ccccc12	-1.1	-1.9	.	66.3*	0.0	.
CCN(CC(=O)Nc1cccc(S(=O)(=O)N(C)c2ccccc2)c1)Cc1cccs1	27.0	-5.4	-35.2	-6.0	0.2	.
Cc1ccc(-c2ccc(/C=N\NC(=O)c3cc4c(ccc5ccccc54)o3)o2)cc1[N+](=O)[O-]	14.1	-5.4	63.6*	35.1	-0.8	-31.0
CCCCCc1cc(=O)oc2c(C(CCN3CCCCC3)c3ccc4c(c3)OCO4)c(OC)cc(OC)c12 (centres undefined)	17.7	-6.8	106.5*	-11.9	0.4	0.5
O=C(OCC(=O)N1CCN(c2ccccc2)CC1)c1cccs1	-5.7	2.9	-5.4	-6.5	-0.2	.
COc1ccc2oc(CS(=O)c3ccccc3)c(C(=O)O)c2c1 (centres undefined)	-3.4	-2.7	.	-1.2	-0.1	.
O=c1[nH]nc(-c2ccc(NCCO)c([N+](=O)[O-])c2)c2ccccc12	-8.0	1.2	.	68.3*	-0.1	.
CCCCN1C(=O)C(CC(=O)NC2CCCCC2)CC(C(=O)N2CCCCCC2)=C1C (centres undefined)	-6.6	.	.	.	0.1	.
CCOc1ccc2[nH]c(=O)c(CN(Cc3ccco3)C(CC)c3nnnn3Cc3ccccc3)cc2c1 (centres undefined)	-8.6	-2.4	4.7	85.5*	0.5	-27.5
CN(C)C(=O)C1C2NC(=S)N(c3ccc(Cl)cc3)C1(C)Oc1ccc(Cl)cc12 (centres undefined)	3.8	-2.9	2.2	40.9	0.3	-71.6
O=C(O)/C=C\C(=O)Nc1ccccc1C(=O)N1CCC(O)(c2ccc(Cl)cc2)CC1	-6.1	.	.	-2.5	0.0	.
O=C1C=C(Nc2ccccc2)c2ccccc2C1=O	13.3	-4.8	-7.7	-25.0	11.2*	20.8
CCc1ccc(OCc2ccc(C(=O)NCc3ccccn3)o2)cc1	-1.6	-2.9	.	-6.1	0.7	5.4
CN1CCN(CCCNC(=O)CCN2C(=O)COc3ccccc32)CC1	-5.9	0.2	.	2.6	0.0	.
Cc1ccc2[nH]c(=O)c(CN(CCCN3CCOCC3)C(=O)Nc3ccc(Cl)cc3)cc2c1	-2.3	-3.0	-18.0	50.2*	0.3	-49.6
CN(C(=O)CSc1nnc(COc2ccccc2F)n1N)C1CCS(=O)(=O)C1 (centres undefined)	-3.7	-5.6	-6.5	2.1	-0.2	.
CCC[C@H](CN[C@@H](CNC)[C@H](C)CC)NCCc1cc(C(F)(F)F)cc(C(F)(F)F)c1	-10.2	-9.1	137.3	-12.6	1.5	.
CC(=O)Oc1c(-c2ccc(Br)o2)oc2ccccc2c1=O	3.1	-4.0	.	58.2*	-0.3	.
CCOC(=O)Cn1nnnc1C(CC)N(Cc1cccs1)Cc1cc2cc(C)ccc2[nH]c1=O (centres undefined)	-9.4	-0.8	11.4	2.2	0.0	-19.9
Cc1onc(-c2ccccc2)c1C(=O)NC(=S)NNC(=O)c1ccc(O)cc1O	-5.1	0.0	.	51.4*	0.4	15.5

Bioassay records deposited in PubChem BioAssay by several laboratories.
